Our source for the growth inhibition values is PubChem BioAssay (NCI).

Assay [1] is described as follows: NCI Yeast Anticancer Drug Screen. Data for the rad50 strain (AID 155).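 Note: 0% = growth of vehicle-only cultures of the same strain.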 As to conditions: S. cerevisiae rad50 strain growth inhibition, stronger effect = higher value. The gist of the method:
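Readout: growth inhibition relative to vehicle-treated cultures. Compound exposure was carried out in a genetically defined yeast strain deficient in DNA damage repair.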

Assay [2] is described as follows: NCI Yeast Anticancer Drug Screen. Data for the mec2-1 strain (AID 157). As to conditions: S. cerevisiae mec2-1 strain, stronger effect = higher value. The gist of the method:
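mec2-1 yeast strain, carrying an alteration in DNA damage repair or cell cycle control, was exposed to compounds; growth inhibition was measured relative to vehicle-treated controls.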

Assay [3] can be described thus: NCI Yeast Anticancer Drug Screen. Data for the sgs1 mgt1 strain (AID 161).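 Note: 0% = growth of cultures given vehicle only.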 As to conditions: S. cerevisiae sgs1 mgt1 strain, stronger effect = higher value. The method in brief:
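Yeast cells carrying a defined DNA-repair defect were exposed to test compounds. Growth inhibition was measured relative to vehicle-treated controls.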

Assay [4] is described as follows: NCI Yeast Anticancer Drug Screen. Data for the cln2 rad14 strain (AID 165).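 Note: 0% = growth equal to vehicle treated cultures.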 As to conditions: S. cerevisiae cln2 rad14 strain, stronger effect = higher value. The method in brief: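 Yeast carrying cln2 and rad14 alterations (cell cycle control and DNA damage repair) were exposed to compounds. Growth inhibition was measured against vehicle-treated controls.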
A short description of assay [5]: NCI Yeast Anticancer Drug Screen. Data for the bub3 strain (AID 167). As to conditions: S. cerevisiae bub3 mutant strain, stronger effect = higher value. The gist of the method: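 Readout: yeast growth inhibition, expressed relative to vehicle-only wells. The test organism is a mutant strain from a panel with lesions in DNA repair or checkpoint genes.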
Assay [6] is described as follows: NCI Yeast Anticancer Drug Screen. Data for the mlh1 rad18 strain (AID 175). As to conditions: S. cerevisiae mlh1 rad18 strain growth inhibition, stronger effect = higher value. The method in brief: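 Growth inhibition of the yeast strain was measured after compound exposure and expressed relative to vehicle-treated controls. The strain carries defined defects in DNA damage repair.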

Setting [7] is: at 5.0 µM (retest, dose inferred, filed as 0.5).
Where [8] appears, read: at 50.0 µM (retest, dose inferred, filed as 5.0).

About 79,000 compounds went through this panel and 15% of them were active in at least one assay; those are over-represented in the sample as a whole. Values without a mark were called inactive. Calls of active or inactive are those of the source. Cut-off read from the data, not from the text of the source: active = growth inhibition above about 70%; inactive = the rest.

As to `CC1=NN(c2ccccc2)C(=O)C12[C@H](c1ccccc1)C2(C#N)C#N` (some centres not stated), the growth inhibition was 34% in assay [1] (setting [7]); 92% (active) in assay [1] (setting [8]); 84% (active) in assay [1] (at 50.0 µM); 37% in assay [2] (setting [7]); 78% (active) in assay [2] (setting [8]); 54% in assay [2] (at 50.0 µM). The growth inhibition was 46% in assay [3] (setting [7]); 96% (active) in assay [3] (setting [8]); 87.3% (active) in assay [3] (at 50.0 µM); 25% in assay [4] (setting [7]); 74% (active) in assay [4] (setting [8]); 66.4% in assay [4] (at 50.0 µM). The growth inhibition in assay [5] (setting [7]) is 41%; in assay [5] (setting [8]), 81% (active); in assay [5] (at 50.0 µM) it was 77.6% (active); in assay [6] (setting [7]), 41%; in assay [6] (setting [8]), 87% (active); in assay [6] (at 50.0 µM) it was 75.8% (active).
For `O=S(=O)(Nc1ccc(NS(=O)(=O)c2ccccc2)c(N2N=N2)c1)c1ccccc1`, the growth inhibition in assay [1] (setting [7]) is 1%; in assay [1] (setting [8]) it was 69%; in assay [1] (at 50.0 µM), 86.3% (active); in assay [2] (setting [7]), 2%; in assay [2] (setting [8]) it was 80% (active); in assay [2] (at 50.0 µM), 66.2%. Also, the growth inhibition in assay [3] (setting [7]) is 4%; in assay [3] (setting [8]), 76% (active); in assay [3] (at 50.0 µM) it was 88.9% (active); in assay [4] (setting [7]) it was 0%; in assay [4] (setting [8]), 55%; in assay [4] (at 50.0 µM), 79.1% (active). The growth inhibition in assay [5] (setting [7]) was -2%; in assay [5] (setting [8]) it was 62%; in assay [5] (at 50.0 µM), 75.4% (active); in assay [6] (setting [7]) it was -2%; in assay [6] (setting [8]), 79% (active); in assay [6] (at 50.0 µM), 76.6% (active).
`NN(Cc1ccccc1)c1ccccc1`: the growth inhibition in assay [1] (setting [7]) is 50%; in assay [1] (setting [8]), 83% (active); in assay [1] (at 50.0 µM), 89.3% (active); in assay [2] (setting [7]), 47%; in assay [2] (setting [8]), 87% (active); in assay [2] (at 50.0 µM), 91.7% (active). Also, the growth inhibition is 20% in assay [3] (setting [7]); 100% (active) in assay [3] (setting [8]); 91.8% (active) in assay [3] (at 50.0 µM); 43% in assay [4] (setting [7]); 99% (active) in assay [4] (setting [8]); 90% (active) in assay [4] (at 50.0 µM). The growth inhibition in assay [5] (setting [7]) is 40%; in assay [5] (setting [8]), 99% (active); in assay [5] (at 50.0 µM), 90.5% (active); in assay [6] (setting [7]) it was 27%; in assay [6] (setting [8]) it was 77% (active); in assay [6] (at 50.0 µM), 88.6% (active).
Regarding `CC(CN(C)C)C(=O)/C=C/c1ccc(C(C)C)cc1` (configuration not stated), the growth inhibition was 3% in assay [1] (setting [7]); 89% (active) in assay [1] (setting [8]); 93.2% (active) in assay [1] (at 50.0 µM); 6% in assay [2] (setting [7]); 75% (active) in assay [2] (setting [8]); 37.3% in assay [2] (at 50.0 µM). Moreover, the growth inhibition in assay [3] (setting [7]) is 9%; in assay [3] (setting [8]), 93% (active); in assay [3] (at 50.0 µM), 97.2% (active); in assay [4] (setting [7]), 11%; in assay [4] (setting [8]), 26%; in assay [4] (at 50.0 µM) it was 25.8%. In addition, the growth inhibition in assay [5] (setting [7]) is 0%; in assay [5] (setting [8]) it was 81% (active); in assay [5] (at 50.0 µM), 69%; in assay [6] (setting [7]), -1%; in assay [6] (setting [8]) it was 94% (active); in assay [6] (at 50.0 µM), 91.4% (active).
